Results on 7 compounds are retold here after article PMC5540273 (PLoS ONE, 2017).

Structures are written as SMILES.

Conditions in all cases: concentration: 1 μM, replicates: in singlicate; n = 1
For assay [1], the system named is CHEK2.
Assay [2] relates to CIT.
The subject of assay [3] is CLK1.
Assay [4] deals with CLK2.
In assay [5] the test system is CLK3.
Assay [6] deals with CLK4.
Assay [7] concerns CSF1R-autoinhibited.
In assay [8] the test system is CSF1R.
The test system of assay [9] is CSK.
In assay [10] the test system is CSNK1A1L.
For assay [11], the system named is CSNK1A1.
In assay [12] the test system is CSNK1D.
Assay [13] deals with CSNK1E.
For assay [14], the system named is CSNK1G1.
The subject of assay [15] is CSNK1G2.
In assay [16] the test system is CSNK1G3.
Assay [17] has as its system CSNK2A1.
Assay [18] has as its system CSNK2A2.
The test system of assay [19] is T1, CTK.
T1 construct: gene MATK

The test system of assay [20] is DAPK1.
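Note: KINOMEscan kinase panel screen.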

For the compound `Fc1cc(Cl)ccc1Nc1ccnc2cc(I)ccc12` [GW551191], the “%Inh” value in [1] amounted to 0%; in assay [2], 37%; in [3] it was 27%; in assay [4], 0%; in assay [5] it was 5%; in assay [6], 5%. The “%Inh” value in [7] was found to be 0%; in [8] it was 0%; in assay [9] it was 0%; in assay [10] it was 0%; in assay [11], 0%; in assay [12] it was 5%. In addition, the “%Inh” value turned out to be 35% in assay [13]; 4% in assay [14]; 0% in assay [15]; 20% in [16]; 0% in assay [17]; 0% in assay [18]. The “%Inh” value in assay [19] turned out to be 0%; in assay [20], 19%.
In the case of `Fc1cccc(COc2nnc(-c3ccc4c(c3)CCO4)o2)c1`, the “%Inh” value in assay [1] is 10%; in [2] it was 0%; in [3], 32%; in [4] it was 13%; in [5], 0%; in assay [6] it was 53%. Moreover, the “%Inh” value in assay [7] is 0%; in assay [8] it was 11%; in [9], 0%; in assay [10] it was 12%; in assay [11] it was 0%; in assay [12], 0%. For the same compound, the “%Inh” value is 0% in assay [13]; 10% in assay [14]; 4% in assay [15]; 0% in [16]; 42% in assay [17]; 60% in assay [18]. In addition, the “%Inh” value in [19] stood at 0%; in [20], 24%.
Regarding `CC(=O)Nc1nc2cnc(Nc3cc(NC(=O)c4cccc(CCC#N)c4)ccc3C)nc2s1`, the “%Inh” value in assay [1] stood at 0%; in assay [2], 34%; in [3] it was 0%; in assay [4], 3%; in [5] it was 0%; in assay [6] it was 12%. The “%Inh” value in [7] turned out to be 0%; in assay [8], 90.9%; in assay [9], 0%; in [10] it was 0%; in [11], 23%; in [12], 3%. Further, the “%Inh” value stood at 0% in assay [13]; 2% in [14]; 7% in [15]; 0% in assay [16]; 0% in assay [17]; 9% in assay [18]. In addition, the “%Inh” value in assay [19] and in assay [20] was 0% in each case.
On to `Cc1cccc(-c2nc(C)cc(Nc3ccncc3)n2)n1` [GSK257997], for which the “%Inh” value in assay [1] came to 0%; in assay [2], 23%; in [3] it was 13%; in assay [4], 9%; in [5], 15%; in assay [6], 9%. For the same compound, the “%Inh” value in assay [7] was 0%; in assay [8] it was 0%; in [9] it was 0%; in assay [10], 7%; in [11] it was 0%; in assay [12], 43%. In addition, the “%Inh” value in assay [13] stood at 42%; in assay [14] it was 13%; in assay [15], 0%; in assay [16], 10%; in assay [17], 2%; in assay [18], 22%. Further, the “%Inh” value in [19] was 0%; in assay [20] it was 9%.
Turning to `CCn1c(-c2cccnc2O)nc2cnccc21` [SB-736715], the “%Inh” value was found to be 0% in assay [1]; 0% in [2]; 10% in assay [3]; 0% in [4]; 0% in [5]; 0% in [6]. The “%Inh” value in [7] was 2%; in [8] it was 0%; in assay [9], 0%; in assay [10] it was 84%; in [11], 16%; in assay [12], 0%. The “%Inh” value in assay [13], in [14], in [15], in assay [16], in assay [17] and in assay [18] was 0% each time. The “%Inh” value was 3% in assay [19] and 0% in [20].
As for `Cc1cc(NCC(c2ccccc2)c2ccccc2)nc(NCc2ccc(C(F)(F)F)cc2)n1` [GW497681], the “%Inh” value is recorded as 18% in [1]; 30% in assay [2]; 15% in assay [3]; 0% in assay [4]; 37% in assay [5]; 15% in assay [6]. Moreover, the “%Inh” value stood at 30% in assay [7]; 6% in assay [8]; 0% in assay [9]; 2% in [10]; 0% in assay [11]; 0% in assay [12]. Moreover, the “%Inh” value came out at 34% in [13]; 0% in assay [14]; 0% in assay [15]; 22% in assay [16]; 0% in assay [17]; 0% in assay [18]. Further, the “%Inh” value is 0% in [19] and 2% in assay [20].
As for `Cc1nnc(-c2ccc3occ(-c4ccc(S(C)=O)cc4)c3c2)[nH]1` (centres unmarked), the “%Inh” value in assay [1] amounted to 10%; in [2], 0%; in assay [3], 0%; in [4] it was 22%; in assay [5], 0%; in [6], 29%. Also, the “%Inh” value is given as 8% in [7]; 5% in [8]; 0% in [9]; 26% in assay [10]; 0% in [11]; 0% in assay [12]. The “%Inh” value was found to be 0% in [13]; 8% in assay [14]; 4% in assay [15]; 0% in [16]; 63% in [17]; 72% in assay [18]. The “%Inh” value in [19] came out at 21%; in assay [20] it was 10%.
